A selection: hits, their analogues and other compounds. The true share with any hit is near 12%.
Cycloheximide cs – counter-screen for Shiga toxin inhibitors: cycloheximide protein synthesis inhibition. cell reporter, cycloheximide protein synthesis inhibition counterscreen. max response, %. hit rate 12% among 300,000; in the data active = max response mostly above about 13%, no sharp cut-off; inactive = mostly below about 14%; also: read at 38.3 µM for the half of the compounds with a filed dose
SARS PLP yeast – SARS-CoV PLP inhibition in yeast | S. cerevisiae expressing SARS-CoV PLpro, growth rescue | Potency, µM (series often up to 32.9 µM), usual class: activators | hit rate 0.19% among 330,000 | AID 485353; also: nearly all actives have a fitted effect of over 55% in size
NS1 function inh – influenza NS1 inhibition; Potency, µM (highest dose often 46.1 µM); hit rate 0.4% among 270,000; AID 2326; also: actives are rising curves; nearly all actives have a fitted effect of over 50% in size
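Compounds were scored for reversing the slow growth caused by influenza A NS1 in S. cerevisiae, measured by optical density at 600 nm. Assay medium contained 2% galactose at pH 6.0; NS1-free yeast of the same strain were the positive control.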
Shiga inhibitor – blocks Shiga toxin action in Vero cells; Vero cells, Shiga toxin protein synthesis inhibition reporter; inhibition, % at 38.7 µM; hit rate 9.2% among 290,000; AID 2315; in the data active = inhibition mostly above about 28%, no sharp cut-off; inactive = mostly below about 43%
Each line names hits and unclear results; the compound was inactive in the other large screens. Unless noted, calls follow the shape of the full dose curve.

COc1cc(C=O)ccc1OCCSc1ccc(Cl)cc1	Cycloheximide cs 22, Shiga inhibitor 70
COc1cc2cc3c(N)c(C(=O)NCc4ccco4)sc3nc2cc1OC	Cycloheximide cs 16, Shiga inhibitor 54
COc1ccc(Cc2nc3ccc(C(=O)N(C)C(C)c4ccon4)cc3o2)cc1 (stereo not given)	Cycloheximide cs 41, Shiga inhibitor 49
COc1ccc(NC(=O)C2CC(c3ccccc3Cl)=NO2)cc1 (stereo not given)	Cycloheximide cs 14
N#Cc1ccccc1NCc1ccccc1	none
O=C(NCCc1c[nH]c2ccccc12)c1ccc2[nH]c(=O)c(=O)[nH]c2c1	none
O=C(O)c1ccc(Nc2nc(-c3ccccc3)cs2)cc1	Cycloheximide cs 27.4, Shiga inhibitor 112.3 (no result: NS1 function inh)
OC1(c2cccc(C(F)(F)F)c2)CCN(c2ccc(-c3ccccc3)nn2)CC1	Cycloheximide cs 38.0, Shiga inhibitor 67.5
Cn1c(SCC(=O)Nc2ccc(F)cc2)nnc1C1CC1	none
Cn1cc(/C=C2\SC(=O)N(c3ccccc3)C2=O)c2ccccc21	Cycloheximide cs 19
COc1ccc(-n2nnnc2CNC(=O)C(=O)c2c(C)[nH]c3ccccc23)cc1	none (no result: Cycloheximide cs, NS1 function inh, Shiga inhibitor)
Cc1cccc(N(CC(=O)NCC2CCCO2)C(=O)CCC(=O)Nc2cc(C)on2)c1 (stereo not given)	none
Cn1c(N)c(C(=O)CSc2ccccn2)c(=O)n(C)c1=O	Shiga inhibitor 47
COc1cc(/C=N/Nc2ccc(Cl)c(C(=O)O)c2)ccc1OC(=O)c1cccs1	none
COc1ccccc1NC(=O)Nc1ccc(F)c(F)c1	Cycloheximide cs 66, Shiga inhibitor 81
COc1ccc(-c2ccc(-c3nnn(CC(C)=O)n3)cc2)cc1	Cycloheximide cs 35, Shiga inhibitor 93
COc1ccc(-c2cc(-c3cc(C)ccc3O)[nH]n2)cc1	Cycloheximide cs 49, Shiga inhibitor 80
Cc1ccc2c(c1)N(CC(=O)N1CCCCC1C)C(=O)CO2 (stereo not given)	none
COc1cc(NC(=O)C2CC(c3c(F)cccc3Cl)=NO2)c(OC)cc1Cl (stereo not given)	none (no result: Shiga inhibitor)
COc1ccc(-c2cc(C(=O)Nc3ccc(O)cc3)c3ccccc3n2)cc1OC	Cycloheximide cs 28.2, Shiga inhibitor 61.5
Cc1ccc(CN2CC(C(=O)Nc3cccc(C)n3)CC2=O)cc1 (stereo not given)	none (no result: Cycloheximide cs, NS1 function inh, Shiga inhibitor)
Cc1cccc(NC(=O)CSc2nccn2Cc2ccco2)c1	Cycloheximide cs 61.6, Shiga inhibitor 90.8
COc1ccc(NC(=O)c2ccc3ccccc3n2)cc1S(=O)(=O)N1CCCCC1	Cycloheximide cs 38
O=C(N/N=C/c1ccc(OC(F)F)cc1)C1=COCCO1	Cycloheximide cs 51, Shiga inhibitor 78 (no result: NS1 function inh)
CC(=O)Nc1ccc(NC(=O)CSc2nnc(-c3ccc4c(c3)OCO4)o2)cc1	none (no result: Cycloheximide cs, NS1 function inh, Shiga inhibitor)
Cc1ncc(CN2CCCC(CCC(=O)NCc3ccc(F)c(F)c3)C2)s1 (stereo not given)	none
CCOC(=O)C1C(C(=O)OC)=C(CC(C)C)c2ccccc2N1S(=O)(=O)C(F)(F)F (stereo not given)	none (no result: SARS PLP yeast, NS1 function inh)
Cc1c(NC(=O)COC(=O)Cc2ccc(F)cc2)c(=O)n(-c2ccccc2)n1C	none (no result: Cycloheximide cs, NS1 function inh, Shiga inhibitor)
O=C(CCc1ccccc1)Nc1cc(Cl)ccc1O	none
Cn1c(=O)c2c(ncn2CC(=O)N/N=C/c2ccc(Br)s2)n(C)c1=O	none
O[C@H](C[C@@H]1CCCCN1)c1ccc2c(c1)oc1ccccc12	none (no result: Cycloheximide cs, SARS PLP yeast, Shiga inhibitor)
Cn1c(SCC#N)nnc1-c1cccnc1	none
CCn1cc(S(=O)(=O)Nc2ccc3c(c2)OCCO3)cn1	Cycloheximide cs 76.4, Shiga inhibitor 76.9
O=C(Cn1cnc2ccccc2c1=O)c1ccccc1	Cycloheximide cs 39, Shiga inhibitor 78
O=c1c(Br)c(Br)cnn1-c1ccccc1	none
COc1ccc2nc(N3CCCC(C(=O)NCCc4ccc(OC)c(OC)c4)C3)sc2c1 (stereo not given)	Cycloheximide cs 17, Shiga inhibitor 95
CCOC(=O)c1cnn(-c2ccccc2)c1NC(=O)c1ccccc1C	none (no result: SARS PLP yeast)
CSCCC(NS(=O)(=O)c1ccccc1F)C(=O)OCc1ccccc1Cl (stereo not given)	none
O=S(=O)(Cc1ccccc1)NCCc1cccc(Cl)c1	none
Nc1c(C(=O)O)sc2nc(-c3ccccc3)cc(-c3ccccc3)c12	none
CCOC(=O)CSC1=NC(=O)/C(=C/c2ccc(Br)cc2)S1	Cycloheximide cs 30, Shiga inhibitor 60 (no result: NS1 function inh)
O=C(NCc1ccc(Cl)cc1)c1ccc(OCC2CCCO2)cc1 (stereo not given)	none
COc1cccc(C(=O)Nc2ccccc2F)c1	Cycloheximide cs 30, Shiga inhibitor 98
CC(=O)Nc1cccc2c1C(=O)N(c1ccc(C)cc1)C2=O	Cycloheximide cs 15, Shiga inhibitor 35
O=C(NCC(c1ccco1)N1CCN(c2ccccc2F)CC1)c1ccc2c(c1)OCO2 (stereo not given)	none (no result: Cycloheximide cs, NS1 function inh, Shiga inhibitor)
COC(=O)c1cc(S(=O)(=O)C(C)C)c(S(C)=O)s1 (stereo not given)	Cycloheximide cs 14
COCCNCc1nc2sc(C)c(-c3ccccc3)c2c(=O)[nH]1	none
c1ccc(-c2ncc3c(ccc4ccccc43)n2)cc1	Cycloheximide cs 58.1, Shiga inhibitor 73.8
Nc1nnc(CC(=O)N/N=C/c2ccc(-c3ccc(F)cc3)o2)s1	none
COCCN1CCN(C(=O)c2ccc3nc(Cc4ccc(OC)c(OC)c4)oc3c2)CC1	none
O=C(/C=C/c1ccc(-c2ccc(F)cc2)o1)N1CCCC1	Cycloheximide cs 39, Shiga inhibitor 64 (no result: NS1 function inh)
CCC/C=N/NC(=O)c1cc(Br)ccc1O	none

Compound activity (PubChem)
